Source: PubChem (National Center for Advancing Translational Sciences (NCATS))
Six1-Eya2 inh: qHTS Assay for Inhibitors of the Six1/Eya2 Interaction. Homeobox protein SIX1 (Homo sapiens) + Protein phosphatase EYA2 (Homo sapiens), …. AlphaScreen GST-Six1/His-Eya2 binding, biochemical; hits give low values. activity change, % (test concentration not listed). actives 0.56% (n = 360,000). AID 651725, 2012; in the data active = activity change below about -65%; inconclusive = mostly about -30% to -63%; note: % is set by controls: 0 for no effect and ±100 for the full control effect
Target sequence (O00167 whole entry, looked up): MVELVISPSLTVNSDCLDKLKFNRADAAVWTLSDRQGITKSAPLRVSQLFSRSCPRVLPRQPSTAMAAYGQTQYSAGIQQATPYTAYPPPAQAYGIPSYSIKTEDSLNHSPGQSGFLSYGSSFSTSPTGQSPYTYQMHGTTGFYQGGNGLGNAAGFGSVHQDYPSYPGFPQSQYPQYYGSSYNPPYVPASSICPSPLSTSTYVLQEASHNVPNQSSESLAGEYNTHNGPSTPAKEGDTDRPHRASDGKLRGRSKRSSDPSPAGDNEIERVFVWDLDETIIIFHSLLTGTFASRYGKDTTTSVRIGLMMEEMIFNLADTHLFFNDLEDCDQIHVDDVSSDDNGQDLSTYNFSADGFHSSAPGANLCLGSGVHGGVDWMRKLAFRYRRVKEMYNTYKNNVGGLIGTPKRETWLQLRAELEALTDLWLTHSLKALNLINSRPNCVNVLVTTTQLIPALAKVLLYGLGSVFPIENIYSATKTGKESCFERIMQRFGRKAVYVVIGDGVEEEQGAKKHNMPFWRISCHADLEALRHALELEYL
Target sequence (Q15475 whole entry, looked up): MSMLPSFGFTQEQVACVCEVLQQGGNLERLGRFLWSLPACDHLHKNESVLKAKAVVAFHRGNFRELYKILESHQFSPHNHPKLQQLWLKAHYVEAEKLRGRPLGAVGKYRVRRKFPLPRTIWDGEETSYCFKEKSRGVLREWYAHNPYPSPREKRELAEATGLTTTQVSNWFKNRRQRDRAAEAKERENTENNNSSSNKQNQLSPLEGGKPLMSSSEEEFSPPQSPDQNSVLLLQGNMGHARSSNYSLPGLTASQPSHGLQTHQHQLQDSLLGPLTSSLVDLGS
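AlphaScreen with GST-Six1 and His-Eya2 (5X mix: 250 nM and 500 nM), glutathione donor and nickel acceptor beads; buffer 50 mM Tris pH 8.0, 300 mM NaCl, 1 mM TCEP; 1 h at 37 C in the dark.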
G9a inh: qHTS Assay for Inhibitors of Histone Lysine Methyltransferase G9a; G9a H3K9 monomethylation, AlphaScreen, 2 h; Potency, µM (titrated, usually from 102 µM), without a hit: at the top dose activity, negative = inhibition, usual class: inhibitors; actives 8.8% (n = 350,000); note: potency is the fitted concentration of half-maximal effect; % is set by controls: 0 for no effect and ±100 for the full control effect; nearly all actives have a fitted effect of over 75% in size
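Methyltransferase reactions run at room temperature for 2 h (20 nM enzyme, 500 nM biotin-H3K9 peptide, 20 uM SAM) after a 15 min compound preincubation; product detected by AlphaScreen beads and anti-H3K9me1 antibody.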
BAZ2B inh: qHTS Assay for Inhibitors of BAZ2B | Bromodomain adjacent to zinc finger domain protein 2B (Homo sapiens), Q9UIF8 | AlphaScreen BAZ2B-H3K14Ac peptide displacement | Potency, µM (doses to about 114 µM), for inactives: at the top dose activity change, negative = inhibition, most hits filed as inhibitors | actives 4.4% (n = 360,000); note: potency is the fitted concentration of half-maximal effect; % is set by controls: 0 for no effect and ±100 for the full control effect; nearly all actives have a fitted effect of over 60% in size
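Multi-concentration screen (max 110 uM) measuring displacement of acetylated histone H3 peptide from BAZ2B by AlphaScreen, using 50 nM protein, 50 nM peptide and 10 ug/mL streptavidin donor plus Ni-chelate acceptor beads.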
JMJD2A Tudor: qHTS Assay for Inhibitors of JMJD2A-Tudor Domain. actives 4.4% (n = 390,000). Potency, µM (highest dose often 114 µM), without a hit: top-dose activity change, negative = inhibition, usual class: inhibitors. AID 504339, 2011. Lysine-specific demethylase 4A (Homo sapiens), O75164. AlphaScreen JMJD2A-Tudor / H3K4me3 peptide binding; note: potency is the fitted concentration of half-maximal effect; % is set by controls: 0 for no effect and ±100 for the full control effect; nearly all actives have a fitted effect of over 50% in size
CtBP-E1A blk: qHTS Assay for Inhibitors of the CtBP/E1A Interaction. AlphaScreen GST-E1A/His-CtBP binding, 1536-well; hits give low values. CtBP / adenovirus E1A interaction (AlphaScreen). activity change, % (no concentration beside the values). actives 0.49% (n = 340,000); in the data active = activity change below about -65%; inconclusive = mostly about -30% to -63%; note: % is set by controls: 0 for no effect and ±100 for the full control effect
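Protein mix (5X: 125 nM each GST-E1A, His-CtBP) was incubated with pinned compound 2 h at 37 deg C in dark, in 50 mM Tris pH 8.0 buffer with 300 mM NaCl. Glutathione donor and nickel acceptor beads followed; AlphaScreen signal read after 1 h.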
HP1b chromo inh: HTS for Inhibitors of HP1-beta Chromodomain Interactions with Methylated Histone Tails; Potency, µM (doses to about 114 µM), inactives show at the top dose activity change, negative = inhibition, usual class: inhibitors; AlphaScreen HP1-beta / biotin-H3K9me3 peptide binding; actives 0.56% (n = 390,000); AID 540317, 2011; Chromobox protein homolog 1 (Homo sapiens), P83916; note: potency is the fitted concentration of half-maximal effect; nearly all actives have a fitted effect of over 70% in size
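HP1-beta protein (50 nM final) preincubated 30 min at room temperature with biotinylated H3(1-18)K9me3 peptide (50 nM) in PBS pH 7.4, 0.01% Tween-20, then compound added for 30 min. AlphaScreen streptavidin donor/nickel chelate acceptor beads (10 ug/mL final), 30 min dark, luminescence read.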
The depositor's hits bear a star; ? = inconclusive; . = no result shown; [ ] = remark or other dose. Hits are enriched below; roughly 10% of the tested compounds scored in any of these assays. Unless noted, calls come from the whole dose curve; as a rule, active = well fitted inhibition curve with a large enough effect; inconclusive = small, poorly fitted or top-dose-only effect; inactive = no such curve, though single readings can be large or run the other way.

SMILES	Six1-Eya2 inh	G9a inh	BAZ2B inh	JMJD2A Tudor	CtBP-E1A blk	HP1b chromo inh
O=c1cc(C(F)(F)F)[nH]c(=S)n1-c1ccccc1	5	8.9µM*	-26%	79µM*	6	?
O=C(COC(=O)/C=C/c1ccco1)Nc1ncc(C(F)(F)F)cc1Cl	-14	22µM*	45µM*	35µM*	-2	50µM*
O=C(CC12CC3CC(CC(C3)C1)C2)NC(=S)N1CCCCC1	-1	11µM*	-5%	-18%	2	?
COC(=O)C1=C(C)N(Cc2ccc(OC)cc2)C(=O)/C1=C\c1ccco1	-14	10µM*	13µM*	40µM*	-13	?
O=c1c2[nH]c3ccccc3c2ncn1C1CCCCC1	0	-20%[59 µM]	0%	-1%	-1	61%
COc1ncc2nc(-c3cccs3)c(=O)n(Cc3ccc(F)cc3)c2n1	.	24%[0.501 µM]	.	.	.	.
CS(=O)(=O)N(CC(=O)NCc1ccco1)c1ccc(OCc2ccccc2)cc1	-1	.	71µM*	?	-1	?
Cc1ccc(NCCCn2cnc3c(OCc4ccccc4)ncnc32)cc1C	?	.	.	50µM*	?	?
CC1CCN(C(=S)NC(=O)C2CCCCC2)CC1	-6	-31%[59 µM]	-16%	-4%	-5	41%
C(#Cc1ccccc1)CN1CCCCC1	1	19%[0.501 µM]	-3%	-12%	4	7%
CCOc1ccccc1NC1(c2ccccc2)C(=O)c2ccccc2C1=O	.	11µM*	?	11µM*	.	?
O=C(c1ccc(F)cc1)N1CCN(c2ccc([N+](=O)[O-])c(N3CCCCC3)c2)CC1	?	28µM*	?	?	-21	-16%
Oc1ccc(Br)cc1/C=N/Nc1nc(N2CCCCC2)nc(N2CCOCC2)n1	6	15%	-13%	-13%	13	37%
O=S(=O)(Cc1cc(NCc2ccccc2)nc(-c2ccccn2)n1)c1ccccc1	-7	7%	?	-30%	-27	18%
COc1ccc(-n2ccc(=O)c(C(=O)O)n2)cc1	-1	-43%	-14%	-21%	-11	19%
O=C(CN1CCN(CC(=O)Nc2ccccc2C(F)(F)F)CC1)Nc1ccccc1F	-4	32µM*	-2%	-9%	-2	67%
Cc1ccc(-n2c(O)c(/C=N/c3ncn[nH]3)c3ccccc3c2=O)cc1	-23	15%[12.7 µM]	?	-21%	-14	8%
CCOC(=O)Cn1c(CN2CCN(C(=O)c3ccco3)CC2)nc2c1c(=O)n(C)c(=O)n2C	-21	-3%	-1%	8%	-22	44%
O=C(c1ccoc1)N1CCN(c2cc(-c3cccnc3)nc3cc(-c4cccc(Cl)c4)nn23)CC1	-1	.	.	.	0	.
CCOc1ccccc1CNS(=O)(=O)c1ccc2[nH]c(=O)ccc2c1	.	1%[59 µM]	2%	-10%	.	20%[57 µM]
Cc1ccc(-c2csc(NC(=O)c3cccc(N4C(=O)CCC4=O)c3)n2)o1	-6	8.9µM*	-32%	79µM*	-7	-11%
O=C(Nc1ccc2nccnc2c1)Nc1ccccc1Cl	-14	?	-13%	20µM*	-9	22%
Cc1ccc2c(c1)c(/C=C/c1cc[n+](C)cc1)c(C)n2C	2	45µM*	-15%	?	.	8%
COc1cccc(OC)c1C(=O)Nc1ccccc1NC(=O)c1c(OC)cccc1OC	3	79µM*	-1%	-8%	5	-3%
Cc1ccc(S(=O)(=O)Nc2cncnc2NS(=O)(=O)c2ccc(C)cc2)cc1	-9	.	.	-5%	-4	4%[57 µM]
